Values joined by “and” are separate entries in the source; they are usually repeats but may differ in a detail not shown here. Identical values can stand only once. Inconclusive results are not listed. Active and inactive are the calls of the source. How the source made its calls, unless noted: active means hit-call score of the fitted dose curve at least 0.9, where 1 is the maximum; inactive means score below 0.9.
Key:
[1] = target: human Thyroid Receptor alpha (THRa1), THRA (gene 7067) (UniProt P10827); experiment: ATG_THRa1_TRANS: Attagene TRANS-FACTORIAL HepG2 Assay for human Thyroid Receptor alpha (THRa1) (AID 2283014; active means hit-call score of the fitted dose curve at least 0.9, where 1 is the maximum)
In short: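 First, HepG2 cells receive multiple GAL4-UAS reporter units and the chimeric receptor. They are then dosed for 24 h, after which RNA is reverse-transcribed, amplified, labelled, HpaI-cut and sized by capillary electrophoresis; gain relative to DMSO is scored.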

[2] = read-out: E-selectin (Homo sapiens) (UniProt P16581); experiment: BSK_3C_Eselectin: BioMAP Diversity Plus: 3C Assay for Eselectin Biomarker Activity (AID 2283015); details: primary human endothelial cells (HUVEC); actives raise or lower the signal
In short: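 Human vascular endothelium from umbilical vein is exposed to test chemicals for 24 h. E-selectin levels are read by ELISA and compared with DMSO controls.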

[3] = read-out: Interleukin-1 alpha (IL1a), IL1A (gene 3552); experiment: BSK_BE3C_IL1a: BioMAP Diversity Plus: BE3C Assay for Interleukin-1 alpha (IL1a) Biomarker Activity (AID 2283016); details: primary human bronchial epithelial cells; actives raise or lower the signal
In short: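 Cultures of primary human bronchial epithelial cells receive test chemical. After 24 h, IL-1a is quantified by ELISA, while parallel wells are fixed in TCA and SRB-stained for total protein. Changes in either direction are fitted relative to DMSO.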

[4] = read-out: Monocyte Chemoattractant Protein-1 (MCP1), CCL2 (gene 6347); experiment: BSK_3C_MCP1: BioMAP Diversity Plus: 3C Assay for Monocyte Chemoattractant Protein-1 (MCP1) Biomarker Activity (AID 2283017); details: primary human endothelial cells (HUVEC); actives raise or lower the signal
In short: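 Endothelial cells from human umbilical vein are dosed with chemical, cultured 24 h, then assayed for MCP-1 by ELISA; both increases and decreases are modelled against DMSO controls.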

[5] = read-out: Monocyte Chemoattractant Protein-1 (MCP1), CCL2 (gene 6347); experiment: BSK_4H_MCP1: BioMAP Diversity Plus: 4H Assay for Monocyte Chemoattractant Protein-1 (MCP1) Biomarker Activity (AID 2283018); details: primary human endothelial cells (HUVEC); actives raise or lower the signal
In short: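 Readout: MCP-1 ELISA on compound-treated HUVEC, sampled 24 h post-dosing. Baseline and negative control DMSO; bidirectional fit. Overt toxicity checked alongside by sulforhodamine B protein staining at time of biomarker measurement.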

[6] = read-out: Human Leukocyte Antigen - DR isotype (HLADR), HLA-DRA (gene 3122); experiment: BSK_3C_HLADR: BioMAP Diversity Plus: 3C Assay for Human Leukocyte Antigen - DR isotype (HLADR) Biomarker Activity (AID 2283019); details: primary human endothelial cells (HUVEC); actives raise or lower the signal
In short: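 Endothelial cells from human umbilical vein are treated with test chemical; after 24 h, HLA-DR levels are measured by ELISA. Data are fitted in both directions using DMSO as the baseline.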

[7] = read-out: Interleukin-8 (IL8), CXCL8 (gene 3576); experiment: BSK_3C_IL8: BioMAP Diversity Plus: 3C Assay for Interleukin-8 (IL8) Biomarker Activity (AID 2283020); details: primary human endothelial cells (HUVEC); actives raise or lower the signal
In short: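 Human vascular endothelial cells (umbilical vein) in the 3C system; IL-8 level detected by ELISA at 24 h post-dose, with DMSO as baseline.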

[8] = target: human Vitamin D Receptor (VDR), VDR (gene 7421) (UniProt P11473); experiment: ATG_VDR_TRANS: Attagene TRANS-FACTORIAL HepG2 Assay for human Vitamin D Receptor (VDR) (AID 2283022; active means hit-call score of the fitted dose curve at least 0.9, where 1 is the maximum)
In short: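 Fluorescence of labelled reporter cDNA fragments, resolved by capillary electrophoresis, gives mRNA induction after 24 h treatment of HepG2 cells carrying transfected Gal4-fusion reporter units. Activity is fitted in the positive direction with DMSO as baseline.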

[9] = read-out: Monokine induced gamma interferon (MIG), CXCL9 (gene 4283); experiment: BSK_3C_MIG: BioMAP Diversity Plus: 3C Assay for Monokine induced gamma interferon (MIG) Biomarker Activity (AID 2283021); details: primary human endothelial cells (HUVEC); actives raise or lower the signal;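 on AC50: MIG protein level measured by immunoassay in the treated endothelial cultures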
In short: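 After 24 h of treatment, human umbilical vein endothelial cultures (3C system) had their MIG biomarker level determined by ELISA, with DMSO serving as negative control.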

[10] = BSK_3C_SRB: Viability Assessment in the BioMAP Diversity Plus: 3C Assay (AID 2283023); details: primary human endothelial cells (HUVEC);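 further: cells read 24 h after compound dosing; fitted both ways against DMSO so a hit may be signal rise or drop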
In short: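 Cells were dosed with chemical, cultured 24 h, fixed with 10% TCA, stained with 0.1% SRB and read at 560 nm. Human umbilical vein endothelium was used; DMSO served as negative control and baseline.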

Measured: AC50

E-selectin (Homo sapiens), sequence (P16581 whole entry, looked up): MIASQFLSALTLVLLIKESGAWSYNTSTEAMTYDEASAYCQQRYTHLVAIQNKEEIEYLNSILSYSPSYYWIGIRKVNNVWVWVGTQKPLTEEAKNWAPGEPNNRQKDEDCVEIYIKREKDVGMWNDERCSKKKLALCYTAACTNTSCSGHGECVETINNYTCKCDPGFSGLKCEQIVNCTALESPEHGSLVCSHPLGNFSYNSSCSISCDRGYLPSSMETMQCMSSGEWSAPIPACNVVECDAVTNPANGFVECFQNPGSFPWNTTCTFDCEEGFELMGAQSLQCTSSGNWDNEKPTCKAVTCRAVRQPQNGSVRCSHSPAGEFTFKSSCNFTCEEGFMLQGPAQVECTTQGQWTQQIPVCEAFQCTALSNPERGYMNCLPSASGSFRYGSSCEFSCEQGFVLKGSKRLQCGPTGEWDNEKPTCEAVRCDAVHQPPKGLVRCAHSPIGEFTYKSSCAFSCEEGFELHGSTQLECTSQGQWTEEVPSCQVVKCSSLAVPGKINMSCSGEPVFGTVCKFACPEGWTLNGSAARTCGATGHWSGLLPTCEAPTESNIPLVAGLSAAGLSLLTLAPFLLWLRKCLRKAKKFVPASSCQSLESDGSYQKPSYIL
human Vitamin D Receptor (VDR), VDR (gene 7421), sequence (P11473 whole entry, looked up, the tested form may be a part): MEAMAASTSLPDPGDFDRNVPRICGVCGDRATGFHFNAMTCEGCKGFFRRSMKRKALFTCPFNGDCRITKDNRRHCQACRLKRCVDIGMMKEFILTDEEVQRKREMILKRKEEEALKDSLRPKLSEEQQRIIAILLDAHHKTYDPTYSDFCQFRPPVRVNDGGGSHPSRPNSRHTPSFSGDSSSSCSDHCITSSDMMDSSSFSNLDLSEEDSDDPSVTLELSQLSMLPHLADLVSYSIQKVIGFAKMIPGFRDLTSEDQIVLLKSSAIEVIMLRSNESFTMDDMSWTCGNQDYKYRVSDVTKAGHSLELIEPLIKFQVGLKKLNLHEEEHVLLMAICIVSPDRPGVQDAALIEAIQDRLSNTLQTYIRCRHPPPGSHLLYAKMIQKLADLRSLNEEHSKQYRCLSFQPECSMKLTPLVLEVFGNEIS
human Thyroid Receptor alpha (THRa1), THRA (gene 7067), sequence (P10827 whole entry, looked up, the tested form may be a part): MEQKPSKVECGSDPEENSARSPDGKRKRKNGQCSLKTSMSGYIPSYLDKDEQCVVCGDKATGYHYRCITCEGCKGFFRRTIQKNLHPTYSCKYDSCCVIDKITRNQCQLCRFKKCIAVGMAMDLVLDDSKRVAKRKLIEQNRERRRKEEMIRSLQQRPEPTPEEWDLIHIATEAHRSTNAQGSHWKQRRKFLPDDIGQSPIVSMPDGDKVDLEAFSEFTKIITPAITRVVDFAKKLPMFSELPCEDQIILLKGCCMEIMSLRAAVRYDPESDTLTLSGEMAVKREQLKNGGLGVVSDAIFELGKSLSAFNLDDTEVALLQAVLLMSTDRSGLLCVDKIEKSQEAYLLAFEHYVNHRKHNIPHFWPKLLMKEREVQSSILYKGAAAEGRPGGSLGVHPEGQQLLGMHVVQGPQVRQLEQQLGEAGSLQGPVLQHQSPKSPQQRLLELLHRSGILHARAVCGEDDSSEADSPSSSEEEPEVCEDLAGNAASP

CC(C)(C)c1ccccc1O
inactive: [1] | [2] | [3] | [4] | [5] | [6] | [7] | [8]

Oc1c(Br)cc(Br)cc1Br
inactive: [3] | [5] | [7] | [9]
active: [1] 100 µM | [2] 27.2 µM | [4] 32.9 µM | [6] 34.3 µM | [10] 35.5 µM

CC(C=O)Cc1ccc2c(c1)OCO2 (stereo not drawn)
inactive: [1] | [2] | [3] | [4] | [5] | [6] | [7] | [10]

Cc1cc(Cl)ccc1OC(C)C(=O)O (stereo not drawn)
inactive: [1] | [2] | [3] | [4] | [5] | [6] | [7] | [10]

C=CCN=C=S
inactive: [1] | [8]

CCOP(=S)(OCC)OP(=S)(OCC)OCC
inactive: [1] | [3] | [7]
active: [2] 32.1 µM | [4] 26.5 µM | [5] 33.5 µM | [6] 30.4 µM | [10] 26.6 µM

Nc1c(Oc2ccccc2)cc(O)c2c1C(=O)c1ccccc1C2=O
inactive: [1] | [2] | [3] | [4] | [5] | [6] | [7] | [8] | [10]

OC(Cc1ccccc1Cl)(Cn1cncn1)C1(Cl)CC1 (stereo not drawn)
inactive: [1] | [2] | [3] | [4] | [5] | [6] | [7] | [8]

O=[N+]([O-])c1ccc(Nc2ccccc2)cc1
inactive: [1] | [2] | [3] | [4] | [6] | [7] | [8]
active: [5] 20 µM

O=C(O)C1(c2ccc3c(c2)OC[C@H](Cc2ccc(-c4ccccc4)cc2)[C@H]3O)CCCC1
active: [2] 24.9 µM | [3] 15.3 µM | [4] 23.6 µM | [5] 20 µM | [6] 20 µM | [7] 29.9 µM | [9] 35.7 µM | [10] 28 µM
inactive: [1] | [8]

O=C=Nc1ccc(Cl)cc1
inactive: [1] | [8]

CN(N=O)c1ccc([N+](=O)[O-])cc1
inactive: [1] | [8]

Cc1cc(C)cc(C)c1
inactive: [1] | [2] | [3] | [4] | [5] | [6] | [7] | [9] | [10]

Cc1cc(Cl)ccc1N
inactive: [1] | [2] | [3] | [4] | [5] | [6] | [7] | [9] | [10]

CCCCOP(=O)(CCCC)OCCCC
inactive: [1] | [8]

CCOCn1c(-c2ccc(Cl)cc2)c(C#N)c(Br)c1C(F)(F)F
inactive: [1] | [8]

CN(C)c1ccc(N=O)cc1
inactive: [1] | [8]

CC1(C)[C@H](C(=O)O[C@H](C#N)c2cccc(Oc3ccccc3)c2)[C@@H]1/C=C(\Cl)C(F)(F)F
active: [5] 1.11 µM and 4.07 µM
inactive: [1] | [2] | [3] | [4] | [6] | [7] | [8]

O=C(CCl)NCO
inactive: [1] | [2] | [3] | [4] | [5] | [6] | [7] | [8]

OCC(c1ccc(Cl)cc1)c1ccc(Cl)cc1
inactive: [1] | [8]

O=C1C=CC(=O)c2ccccc21
inactive: [1] | [8]
active: [2] 4.15 µM | [3] 3.75 µM | [4] 3.04 µM | [5] 1.45 µM | [6] 2.14 µM | [7] 5.23 µM | [9] 6.7 µM | [10] 4.92 µM

CN(C)C(=S)S
active: [3] 29.6 µM
inactive: [1] | [2] | [4] | [5] | [6] | [7] | [8] | [10]

C=CCOC(N)=O
inactive: [1] | [8]

O=[N+]([O-])c1cc([As](=O)(O)O)ccc1O
inactive: [1] | [8]

CC(C)N(C(=O)CCl)c1ccccc1
inactive: [1] | [7]
active: [2] 20 µM | [3] 35.1 µM | [4] 20 µM | [5] 20 µM | [6] 7.36 µM | [10] 20 µM

CC(C)(COCC1CO1)COCC1CO1 (stereo not drawn)
inactive: [1] | [2] | [3] | [4] | [5] | [7] | [8]
active: [6] 20 µM

COc1ccccc1N
inactive: [1] | [2] | [3] | [4] | [5] | [6] | [7] | [10]

NC(=O)CCl
inactive: [1] | [2] | [3] | [4] | [5] | [6] | [7] | [9] | [8] | [10]

O=C(Cl)OCCOCCOC(=O)Cl
inactive: [1] | [8]

O=CCCl
inactive: [1] | [8]

Oc1c(Cl)cc(Cl)cc1Cl
inactive: [1] | [2] | [3] | [4] | [5] | [6] | [7] | [10]

From PubChem BioAssay (EPA / NIEHS)
